# Experimental data taken from PubChem BioAssay AID1159580 (chemical genetic matrix, 2015).
# The campaign covered roughly 5,500 compounds. About 2,000 (36%) were called active. Not shown: some 18% with an inconclusive outcome. The list shows a part of the results. Unmarked numbers belong to inactive results. No stated cut-off is given here; in the data, active means normalized growth mostly below about 0.91 (no sharp cut-off); inconclusive means no clear call, values can overlap the other calls; inactive means mostly above about 0.92.
# Assay: chemical genetic growth profiling, strain panel (AID 1159580);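 further: tested at 20 µM; growth read once vehicle control cultures reached saturation at 30 °C; 1 = growth at the plate median or of vehicle wells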
# Settings: S. cerevisiae deletion strains, growth OD
structure (smiles),measurement,setting,value
COP(=S)(OC)Oc1ccc(SC)c(C)c1,normalized growth,"locus YAL013W, strain DEP1, stronger effect = lower value",1
same,normalized growth,"locus YAL021C, strain ccr4, stronger effect = lower value",1.07
same,normalized growth,"locus YAL026C, strain drs2, stronger effect = lower value",0.984
same,normalized growth,"locus YAL030W, strain snc1, stronger effect = lower value",1
same,normalized growth,"locus YBL061C, strain skt5, stronger effect = lower value",0.981
same,normalized growth,"locus YBR009C, strain hhf1, stronger effect = lower value",0.904 (active)
same,normalized growth,"locus YBR021W, strain FUR4, stronger effect = lower value",0.98
same,normalized growth,"locus YBR023C, strain chs3, stronger effect = lower value",0.973
same,normalized growth,"locus YBR171W, strain sec66, stronger effect = lower value",0.992
same,normalized growth,"locus YBR229C, strain ROT2, stronger effect = lower value",1.02
same,normalized growth,"locus YBR231C, strain swc5, stronger effect = lower value",1.03
same,normalized growth,"locus YBR279W, strain paf1, stronger effect = lower value",1.01
same,normalized growth,"locus YCL011C, strain gbp2, stronger effect = lower value",0.955
same,normalized growth,"locus YCL016C, strain dcc1, stronger effect = lower value",0.954
same,normalized growth,"locus YCL029C, strain bik1, stronger effect = lower value",0.988
same,normalized growth,"locus YCL069W, strain vba3, stronger effect = lower value",0.981
same,normalized growth,"locus YCR088W, strain abp1, stronger effect = lower value",1
same,normalized growth,"locus YDL005C, strain med2, stronger effect = lower value",1.01
same,normalized growth,"locus YDL035C, strain GPR1, stronger effect = lower value",1.01
same,normalized growth,"locus YDL040C, strain nat1, stronger effect = lower value",1
same,normalized growth,"locus YDL074C, strain BRE1, stronger effect = lower value",1.01
same,normalized growth,"locus YDL101C, strain DUN1, stronger effect = lower value",1.03
same,normalized growth,"locus YDL134C, strain PPH21, stronger effect = lower value",1.02
same,normalized growth,"locus YDL185W, strain tfp1, stronger effect = lower value",0.986
same,normalized growth,"locus YDL192W, strain arf1, stronger effect = lower value",0.989
same,normalized growth,"locus YDR001C, strain nth1, stronger effect = lower value",0.999
same,normalized growth,"locus YDR069C, strain doa4, stronger effect = lower value",1.02
same,normalized growth,"locus YDR101C, strain arx1, stronger effect = lower value",0.988
same,normalized growth,"locus YDR137W, strain rgp1, stronger effect = lower value",0.94
same,normalized growth,"locus YDR150W, strain NUM1, stronger effect = lower value",1.02
same,normalized growth,"locus YDR159W, strain sac3, stronger effect = lower value",0.919
same,normalized growth,"locus YDR162C, strain NBP2, stronger effect = lower value",1.01
same,normalized growth,"locus YDR195W, strain ref2",1.2 [resistant] (active)
same,normalized growth,"locus YDR297W, strain sur2, stronger effect = lower value",1.01
same,normalized growth,"locus YDR318W, strain mcm21, stronger effect = lower value",0.99
same,normalized growth,"locus YDR334W, strain swr1, stronger effect = lower value",1.01
same,normalized growth,"locus YDR335W, strain msn5, stronger effect = lower value",1.01
same,normalized growth,"locus YDR388W, stronger effect = lower value",0.991
same,normalized growth,"locus YDR392W, strain spt3, stronger effect = lower value",0.766
same,normalized growth,"locus YDR502C, strain sam2, stronger effect = lower value",1
same,normalized growth,"locus YEL003W, strain gim4, stronger effect = lower value",1
same,normalized growth,"locus YEL037C, strain rad23, stronger effect = lower value",1
same,normalized growth,"locus YEL061C, strain CIN8 (second series), stronger effect = lower value",1
same,normalized growth,"locus YEL061C, strain CIN8, stronger effect = lower value",1.01
same,normalized growth,"locus YER015W, strain faa2, stronger effect = lower value",0.995
same,normalized growth,"locus YER016W, strain bim1, stronger effect = lower value",0.978
same,normalized growth,"locus YER110C, stronger effect = lower value",0.986
same,normalized growth,"locus YER111C, strain swi4, stronger effect = lower value",1.01
same,normalized growth,"locus YER155C, strain BEM2 (second series), stronger effect = lower value",0.951
same,normalized growth,"locus YER155C, strain BEM2, stronger effect = lower value",1.02
same,normalized growth,"locus YER167W, strain BCK2, stronger effect = lower value",1
same,normalized growth,"locus YFR010W, strain ubp6, stronger effect = lower value",1.03
same,normalized growth,"locus YGL078C, strain dbp3, stronger effect = lower value",0.981
same,normalized growth,"locus YGL086W, strain mad1, stronger effect = lower value",0.991
same,normalized growth,"locus YGL167C, strain pmr1, stronger effect = lower value",0.993
same,normalized growth,"locus YGL173C, strain kem1, stronger effect = lower value",0.988
same,normalized growth,"locus YGL227W, strain vid30, stronger effect = lower value",1.01
same,normalized growth,"locus YGL240W, strain doc1, stronger effect = lower value",0.989
same,normalized growth,"locus YGL248W, strain PDE1, stronger effect = lower value",1.03
same,normalized growth,"locus YGL253W, strain hxk2, stronger effect = lower value",0.955
same,normalized growth,"locus YGR078C, strain PAC10, stronger effect = lower value",0.999
same,normalized growth,"locus YGR135W, strain pre9, stronger effect = lower value",0.987
same,normalized growth,"locus YGR229C, strain SMI1, stronger effect = lower value",0.984
same,normalized growth,"locus YGR252W, strain gcn5, stronger effect = lower value",0.922
same,normalized growth,"locus YHR013C, strain ard1, stronger effect = lower value",1.02
same,normalized growth,"locus YHR027C, strain rpn1, stronger effect = lower value",0.998
same,normalized growth,"locus YHR030C, strain SLT2, stronger effect = lower value",1.02
same,normalized growth,"locus YHR079C, strain IRE1 (second series), stronger effect = lower value",0.99
same,normalized growth,"locus YHR094C, strain hxt1, stronger effect = lower value",0.984
same,normalized growth,"locus YHR129C, strain ARP1, stronger effect = lower value",1.01
same,normalized growth,"locus YHR142W, strain chs7, stronger effect = lower value",0.912
same,normalized growth,"locus YHR200W, strain rpn10, stronger effect = lower value",0.977
same,normalized growth,"locus YIL066C, strain RNR3, stronger effect = lower value",1
same,normalized growth,"locus YIL073C, strain SPO22, stronger effect = lower value",0.954
same,normalized growth,"locus YIL125W, strain kgd1, stronger effect = lower value",0.996
same,normalized growth,"locus YIR030C, strain dcg1, stronger effect = lower value",0.988
same,normalized growth,"locus YJL092W, strain hpr5, stronger effect = lower value",0.992
same,normalized growth,"locus YJL095W, strain BCK1 (second series), stronger effect = lower value",0.97
same,normalized growth,"locus YJL095W, strain BCK1, stronger effect = lower value",0.983
same,normalized growth,"locus YJL115W, strain asf1, stronger effect = lower value",1.02
same,normalized growth,"locus YJL129C, strain trk1, stronger effect = lower value",0.958
same,normalized growth,"locus YJL134W, strain LCB3, stronger effect = lower value",1.02
same,normalized growth,"locus YJL154C, strain vps35, stronger effect = lower value",1.01
same,normalized growth,"locus YJL164C, strain tpk1, stronger effect = lower value",0.935
same,normalized growth,"locus YJL166W, strain qcr8, stronger effect = lower value",0.974
same,normalized growth,"locus YJL168C, strain set2, stronger effect = lower value",0.991
same,normalized growth,"locus YJL187C, strain SWE1 (second series), stronger effect = lower value",1.01
same,normalized growth,"locus YJR043C, strain POL32, stronger effect = lower value",1
